Sampled rows, rich in hits. Any-hit rate of the full collection: about 6.6%.
Gli-Sufu antag – blocks Gli-Sufu signaling in a luciferase reporter | inhibition, % at 5 µM | 0.74% of 340,000 active | AID 588413 | Sufu-KO-LIGHT fibroblasts, Gli luciferase reporter luminescence;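 active means inhibition above about 55%, limit read from the data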;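 further: 0% = DMSO-treated cells and 100% = wells with medium but no cells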
MPTP inh – blocks calcium-induced mitochondrial swelling | inhibition, % at 10 µM | isolated mouse mitochondria, Ca2+ swelling absorbance, 30 min | 1.4% of 360,000 active | AID 602449;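 active means inhibition of 50% or more, scaled per plate between neutral and stimulator controls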;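 further: 0% = DMSO wells given calcium and 100% = 1 mM EGTA wells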
Mdm2-MdmX inh – inhibitors of human Mdm2/MdmX interaction | inhibition, % at 8 µM | O15151+Q00987 | 3% of 330,000 active | SaOS-2 split-luciferase Mdm2/MdmX complementation, luminescence | AID 485346;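 active means inhibition of at least 50% at 8 µM in the primary screen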
Beta cell apopt – blocks beta cell apoptosis. INS-1E cytokine-induced death, ATP luminescence, 48 h; percent of positive-control rescue, neutral wells zero. protection from apoptosis, % (concentration not given with the values). 0.8% of 300,000 active. AID 435005;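 active means Every replicate reaches about 75%, or at least half do and their mean reaches it too, limit read from the data; inconclusive means At least half of replicates reach the limit but their mean does not; inactive means Under half of replicates reach the limit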;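 further: 0% = cytokine-treated negative control wells and 100% = positive control rescue; higher means more ATP so stronger rescue from cytokine killing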
CSC inhib – cancer stem cell inhibition; cancer stem cell-like cells viability, luminescence; inhibition, % at 7.5 µM; 1.1% of 300,000 active; in the data active means inhibition above about 75%; inconclusive means no clear call, values can overlap the other calls; tested in HMLE shEcad cells
NR3A LBD binder – NR3A (human) ligand-binding domain modulation; NR3A LBD differential scanning fluorimetry, Tm shift; 0% = protein alone, 100% = glycine-bound protein; 2.5% of 340,000 active; Tm shift relative to glycine control, % at 25 µM; AID 1259313;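 active means melting temperature shift of at least 10% of the positive control shift, at one fixed dose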
Mdm2-MdmX conf – confirmation of human Mdm2/MdmX interaction inhibitors | inhibition, % at 8 µM | AID 489028 | shares compounds with Mdm2-MdmX inh | 55% of 10,000 active | Mdm2-MdmX binding, luminescent assay; in the data active means inhibition above about 40%
FLuc counter – counter-screen for Mdm2/MdmX inhibitors: full-length luciferase; shares compounds with Mdm2-MdmX inh; SaOS-2 full-length luciferase counterscreen, luminescence; inhibition, % at 8 µM; 77% of 6,200 active;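 active means mean inhibition at 8 µM reaching about 37%, which flags the compound as non-specific, limit read from the data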;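 further: p53-null SaOS-2 cells with luciferase driven by a doxycycline-inducible promoter; compound on cells about two nights before reading with doxycycline added after day one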
The depositor's hits bear a star; ? = inconclusive; . = no result shown; ! = not active in a repeat.

SMILES	Gli-Sufu antag	MPTP inh	Mdm2-MdmX inh	Beta cell apopt	CSC inhib	NR3A LBD binder	Mdm2-MdmX conf	FLuc counter
O=c1c(Cl)c(N2CCCCC2)cnn1-c1nc2ccccc2[nH]1	24.8	1.5	52.5*	41.8	12.2	1.4	56.3*	62.6*
CCN(CC)c1nc2ccccc2n(Cc2cccc(OC)c2)c1=O	-0.8	-0.3	-12.0	-0.9	3.1	0.8	.	.
COc1ccc(NC(=O)C#Cc2ccccc2)cc1OC	13.9	0.4	57.3*	-10.8	18.7	-18.1	34.2	.
N=C1C(c2nc(-c3ccc(Cl)cc3)cs2)=C(O)CN1NC(=O)c1ccc(O)cc1	-16.4	3.4	12.2	0.5	-2.0	1.6	.	.
CN(CC(=O)NCc1ccncc1)S(=O)(=O)c1ccc2ccccc2c1	1.7	-0.7	-6.9	.	-0.4	0.0	.	.
O=C(Nc1nnc(SCc2cccnc2)s1)C1CC(=O)N(c2ccc(F)cc2)C1 (centres undefined)	2.0	0.6	-9.9	3.7	-2.7	1.0	.	.
COc1ccc(CCCC(=O)NCC(=O)N/N=C/c2cc(Cl)ccc2OC)cc1	0.4	-0.8	-8.1	.	.	-7.9	.	.
CC(Oc1ccc(Br)cc1)C(=O)Nc1cc(S(=O)(=O)N2CCOCC2)ccc1N1CCCC1 (centres undefined)	-1.8	-1.8	19.7	6.7	10.8	.	.	.
Cc1ccc(S(=O)(=O)n2nc(-n3c(C)ccc3C)c3c(F)cccc32)c2ccccc12	15.5	1.7	50.1*	-0.5	30.7	-1.3	3.4	.
CCCCN(CC)CCNC(=O)c1cc2c(-c3ccc(Cl)cc3)nn(C)c2s1	8.3	1.6	57.7*	20.3	112.1*	-0.6	32.9	31.2
CC(C)(C)c1ccc(-c2noc(CCC(=O)Nc3cccnc3)n2)cc1	70.6*	4.5	54.8*	5.1	.	-7.3	53.0*	22.3
Cc1ccc(C(=O)NCCc2sc(C)nc2C)cc1	-6.6	-0.2	16.3	-2.5	-15.7	1.4	.	.
Cc1ccc(N2CC(C(=O)N(C)CC(=O)Nc3ccc(Cl)c(C(F)(F)F)c3)CC2=O)cc1 (centres undefined)	3.9	-0.4	59.0*	-4.4	15.8	1.0	43.6*	65.7*
COc1ccccc1-c1cc(C(=O)N/N=C/c2cccs2)c2ccccc2n1	10.3	-0.3	65.6*	3.9	25.6	-6.0	35.0	.
O=C(O)c1cc(-c2ccc(Cl)c(Cl)c2)n(-c2ccccc2)n1	-12.4	1.3	11.5	-7.0	-4.3	.	.	.
C=C(C(=O)c1ccccc1)C(C)CC(=O)c1ccccc1 (centres undefined)	-9.4	0.9	64.2*	-28.0	31.5	-1.2	61.0*	32.4
COc1ccc(C(=O)Nc2cccc(/C(C)=N/NC(=O)c3ccc([N+](=O)[O-])c(C)c3)c2)cc1OC	6.3	-1.2	55.6*	5.9	-8.8	-6.8	-25.3	.
O=C(CNC(=O)c1ccccc1F)NCC(c1cccs1)N1CCOCC1 (centres undefined)	-0.5	-1.8	-20.4	2.4	.	1.1	.	.
CC(=O)c1ccc(NC(=O)c2ccc(NC(=O)c3ccco3)cc2)cc1	-4.9	0.5	71.4*	-1.9	-3.7	12.9*	12.8	.
Fc1ccccc1N1CCN(c2ncnc3[nH]ncc23)CC1	-15.7	-2.2	62.9*	-2.6	-1.9	-0.1	25.3	.
CC/C(=N\NC(=O)c1ccc(N(C)C)cc1)c1ccccc1	-32.4	5.7	-9.5	-1.8	0.6	-1.2	.	.
COc1cc(-c2nc3ccc(N4CCN(C)CC4)cc3[nH]2)cc(OC)c1OC	27.5	-0.3	78.5*	-0.4	-9.6	-0.4	65.0*	73.0*
Fc1ccc(-c2cn3cc(C(F)(F)F)cc(Cl)c3n2)cc1	-123.6	21.7	-239.2	-0.6	0.7	-2.1	.	.
COc1cc(C#Cc2c(C=O)n(C)c3ccccc23)cc(OC)c1	-3.8	0.5	65.6*	-1.7	32.1	0.6	39.0	77.8*

Screens deposited in PubChem BioAssay by several laboratories.
